The target in experiment [1] is T1, Aspartate--tRNA(Asp/Asn) ligase (Mycobacterium tuberculosis (strain ATCC 25618 / H37Rv)) (UniProt P9WFW3). Note: in the data most compounds retested in dose-response had high values.
T1 sequence (whole entry): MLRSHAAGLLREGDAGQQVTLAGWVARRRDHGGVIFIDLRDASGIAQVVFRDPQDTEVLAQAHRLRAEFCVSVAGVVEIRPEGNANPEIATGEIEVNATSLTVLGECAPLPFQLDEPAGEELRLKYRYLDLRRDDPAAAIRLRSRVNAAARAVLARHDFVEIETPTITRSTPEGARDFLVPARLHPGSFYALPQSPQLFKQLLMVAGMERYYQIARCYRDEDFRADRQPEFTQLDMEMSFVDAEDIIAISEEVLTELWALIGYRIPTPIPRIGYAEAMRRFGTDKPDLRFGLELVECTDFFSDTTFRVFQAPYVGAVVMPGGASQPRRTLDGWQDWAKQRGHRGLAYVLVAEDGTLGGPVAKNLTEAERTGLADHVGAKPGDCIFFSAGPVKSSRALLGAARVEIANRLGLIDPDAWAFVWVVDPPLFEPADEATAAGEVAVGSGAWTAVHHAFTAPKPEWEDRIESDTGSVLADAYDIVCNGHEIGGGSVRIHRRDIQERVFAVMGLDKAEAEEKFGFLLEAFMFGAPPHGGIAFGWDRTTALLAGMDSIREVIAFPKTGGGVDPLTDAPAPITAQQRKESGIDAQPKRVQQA
Briefly: Assay for Asp RNA synthetase-1 from Mycobacterium tuberculosis. The format is functional. The arrangement: scale not given: direction of the effect not stated beside the values. The conditions noted are these: 30 µM.

Experiment [2] deals with Shiga toxin 2 (Escherichia coli O157:H7) (UniProt P09385+P09386). Briefly: E. coli 0.157:H7 Shiga Toxin SOP - stx2 screening assay. The format is functional. Also on record: scale not given: direction of the effect not stated beside the values. To be noted: 30 µM.

In the case of `Cc1cc(CN2CC[C@H]3C[C@H](C(=O)N4CCC(C)CC4)O[C@H]3C2)no1`, the Percent Effect in experiment [1] turned out to be 1.91%; in experiment [2] it was 0.444%.

Regarding `c1nc2c(c(C3CC3)n1)CCN(CC1CCOC1)CC2` (stereo not given), the Percent Effect was 3.35% in experiment [1] and -6.27% in experiment [2].

On to `CN(C)[C@@H]1CN(Cc2ccco2)C[C@@H]2CCCO[C@@H]21`, for which the Percent Effect in experiment [1] is -2%; in experiment [2] it was 6.7%.

With `Cc1cc(CN2CCN(CC(O)c3ccccc3)CC2)no1` (stereo not given), the Percent Effect in experiment [1] is -5.08%; in experiment [2], 3.56%.

Consider `CCOCCCNC(=O)c1cc(C(C)C)nc(N2CCCCCC2)n1`, for which the Percent Effect is 1.1% in experiment [1] and -56.1% in experiment [2].

Consider `COCCN(C)C(=O)c1ccc(OC)cc1O`, for which the Percent Effect in experiment [1] is 0.638%; in experiment [2], -28.1%.

As to `CC(C)OCC(=O)N1CCCN(Cc2ccc(C#N)cc2)CC1`, the Percent Effect in experiment [1] is -0.7%; in experiment [2], 27.2%.

On to `c1cnn(CC2CN(c3ncnc4ccsc34)CCO2)c1` (stereo not given), for which the Percent Effect in experiment [1] is 1.65%; in experiment [2], -10.2%.

On to `Cc1ccc(CC(=O)N2CCCC(c3nc(C)cs3)C2)cn1` (stereo not given), for which the figures for the Percent Effect in experiment [1] and in experiment [2] were 2.77% and 7.66%, respectively.

In the case of `N#Cc1cccc(S(=O)(=O)N2CCCCC2CCN2CCCC2=O)c1` (stereo not given), the Percent Effect in experiment [1] is -2.87%; in experiment [2], -20.4%.

As for `COCCN1CCC(Cc2cncc(-c3ccc(C(=O)O)cc3)n2)C1` (stereo not given), the Percent Effect came out at 4.51% in experiment [1] and 8.34% in experiment [2].

With `c1cncc(COCc2nnc3n2CCN(Cc2ccsc2)C3)c1`, the figures for the Percent Effect in experiment [1] and in experiment [2] were -0.684% and -54.6%, respectively.

For `CCc1nc(NCC(=O)N2CCOCC2)c2c(n1)c(C)nn2CC`, the Percent Effect in experiment [1] is -2.73%; in experiment [2] it was -15.5%.

Regarding `CCn1ncnc1C(C)NC(=O)C1CCN(C(C)C)CC1` (stereo not given), the Percent Effect is 3.06% in experiment [1] and -16.7% in experiment [2].

As to `CN(C)CCNC(=O)c1cc(-c2cnc(N3CCCC3)nc2)cn1C`, the Percent Effect was -0.309% in experiment [1] and -17.7% in experiment [2].

With `CC(=O)NCc1ccc(C(=O)N2CCCCC2Cn2cccn2)o1` (stereo not given), the Percent Effect was 0.175% in experiment [1] and -2.7% in experiment [2].

Turning to `Cn1ccnc1-c1ccccc1C(=O)N1CCc2c(nc(N)[nH]c2=O)C1`, the Percent Effect is 2.08% in experiment [1] and -35.7% in experiment [2].

For `CCC(=O)N1CCC(c2nnc(Cn3cccn3)n2C2CC2)CC1`, the values for the Percent Effect in experiment [1] and in experiment [2] were -6.07% and -3.53%, respectively.

On to `O=c1cc(CN2CCCC2)nc2n1CCCN(Cc1ccsc1)C2`, for which the Percent Effect in experiment [1] was -4.85%; in experiment [2], -22.4%.

Turning to `Cc1occc1C(=O)N1CCc2ncnc(-c3cnn(C)c3)c2CC1`, the Percent Effect was -0.55% in experiment [1] and -3.59% in experiment [2].

The values above are taken from ChEMBL document CHEMBL3988442, “University of Dundee, Small-Polar-MMV Screening Library” (2021).
